# Where “and” joins values, the source holds several entries; their conditions need not be identical. Equal entries are not always repeated. A number with no mark means an inactive call. Results filed as inconclusive are left out. Entries that show only a call come without a potency. Calls of active or inactive are those of the source. Unless noted, calls follow the shape of the dose curve; as a rule, active = well fitted curve in the direction sought with a large enough effect; inconclusive = small, poorly fitted or top-dose-only effect, or another doubt; inactive = no such curve, though single readings can be large; an effect the other way counts as inactive or inconclusive.
# Assays:
# [1] = Cell Viability - MRC5 (AID 434; calls by dose curve;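 also: potency is read from the fitted curve at half-maximal effect; cells exposed to compound for 40 hours at 37 °C; potency reflects cytotoxicity seen as loss of intracellular ATP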); details: MRC5 lung fibroblast viability, qHTS
# Procedure, shortened: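 ATP luminescence read-out (CellTiter-Glo, 20 min RT) after 40 hr, 37 °C compound exposure of 1500 MRC5 cells/well. Data normalized to DMSO (basal) and 100 uM tamoxifen (100% inhibition); AC50 from standard Hill equation.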
# [2] = biological target: Mitogen-activated protein kinase 10 (Mus musculus) (UniProt Q61831); test: JNK3 AlphaScreen Assay (AID 530; active = well fitted curve in either direction with a large enough effect, not every such curve was filed as active;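 also: kinase came from lysate of stimulated human HepG2 cells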; also: potency is read from the fitted curve at half-maximal effect); details: JNK3 lysate, c-Jun phosphorylation; series mostly up to 57.1 µM
# Procedure, shortened: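 HepG2 lysate (IL-1b/TNFa pre-activated) + biotin-GST-cJun 1-79 + anti-pSer73 cJun; cpd titration, 15 min RT; ATP 10 uM start; Tris pH 7.6, MgCl2, DTT, vanadate; beads in EDTA buffer; AlphaScreen.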
# [3] = Cell Viability - LYMP2-001 (AID 921); details: LYMP2-001 lymphoblastoid cell viability; series mostly up to 92.2 µM; also: nearly all actives have a fitted effect of over 70% in size
# Procedure, shortened: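 qHTS, 1536-well; lymphoblastoid cells, 24 hr compound, 37 C; ATP by CellTiter-Glo, 30 min RT; luminescence; Hill-fit AC50.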
# [4] = MultiTox-Fluor Cytotoxicity Assay - LYMP1-001 - Live Cells (AID 947); details: LYMP1-001 lymphoblastoid cells, live-cell protease fluorescence viability; series mostly up to 92.2 µM
# [5] = MultiTox-Fluor Cytotoxicity Assay - LYMP1-003 - Dead Cells (AID 961); details: LYMP1-003 lymphoblastoid cells, dead-cell protease fluorescence; series mostly up to 92.2 µM; also: nearly all actives have a fitted effect of over 70% in size
# Procedure, shortened: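 Human lymphoblastoid LYMP1-003 cells (2500/well) were treated with compounds for 16 hr at 37 C in complete medium. Dead-cell protease release was read by bis-AAF-R110 fluorescence (Ex/Em 485/520). AC50 came from Hill fits, normalized to DMSO and 15 uM tetraoctylammonium bromide.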
# [6] = Cell Viability - LYMP1-003 - Assay at 40 hr (AID 964); details: LYMP1-003 lymphoblastoid viability; series mostly up to 92.2 µM; also: nearly all actives have a fitted effect of over 60% in size
# Procedure, shortened: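 LYMP1-003 lymphoblastoid cells, 2500/well; 5 hr preincubation, 40 hr compound exposure, 37 C; CellTiter-Glo 30 min RT; luminescence; Hill-fit AC50. Positive control tetraoctylammonium bromide.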
# [7] = Cell Viability - LYMP2-013 (AID 970); details: LYMP2-013 lymphoblastoid cells viability; series mostly up to 92.2 µM; also: nearly all actives have a fitted effect of over 55% in size
# Procedure, shortened: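 CellTiter-Glo luminescence (cellular ATP) read after 30 min at RT. Cells: human lymphoblastoid line, 2500/well, 24 hr compound exposure at 37 C. Tetraoctylammonium bromide positive control; AC50 via standard Hill fit of qHTS titrations.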
# [8] = Cell Viability - LYMP2-015 (AID 971); details: LYMP2-015 lymphoblastoid cell viability; series mostly up to 92.2 µM; also: nearly all actives have a fitted effect of over 55% in size
# Procedure, shortened: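 qHTS cytotoxicity: 2500 cells/well, 5 hr 37 C, compound 24 hr 37 C, CellTiter-Glo 30 min RT, luminescence. Loss of ATP = toxicity; AC50 via standard Hill fit.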
# [9] = Cell Viability - LYMP2-021 (AID 974); details: LYMP2-021 lymphoblastoid cells viability; series mostly up to 92.2 µM;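 also: compound exposure lasts 24 hours at 37 °C; nearly all actives have a fitted effect of over 55% in size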
# Procedure, shortened: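 ATP luminescence (CellTiter-Glo, 30 min RT) after 24 h compound exposure at 37 C; 2500 human lymphoblastoid cells/well, 5 h settle beforehand. Cytotoxicity = concentration-dependent ATP drop, AC50 by Hill fit.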
# [10] = Cell Viability - LYMP2-002 (AID 977); details: LYMP2-002 lymphoblastoid cell viability, qHTS; series mostly up to 92.2 µM
# Procedure, shortened: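 Human lymphoblastoid cells, 2500/well, complete medium; 5 h 37 C settle; compound 24 h 37 C; CellTiter-Glo, 30 min RT; luminescence. Decrease in ATP = cytotoxicity; AC50 via Hill equation.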
# [11] = Cell Viability - LYMP2-018 (AID 985); details: LYMP2-018 lymphoblastoid cells, viability (qHTS); series mostly up to 92.2 µM; also: nearly all actives have a fitted effect of over 50% in size
# Procedure, shortened: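 2500 cells/well; 5 hr 37 C; cmpd 24 hr 37 C, complete medium; CellTiter-Glo 30 min RT; luminescence. Tetraoctylammonium bromide positive control. AC50 via Hill fit.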
# [12] = Cell Viability - LYMP2-022 (AID 987); details: LYMP2-022 lymphoblastoid cell viability; series mostly up to 92.2 µM; also: nearly all actives have a fitted effect of over 55% in size
# Procedure, shortened: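 Luminescent ATP read-out (CellTiter-Glo, 30 min, RT) after 24 hr, 37 C compound exposure of 2500 human lymphoblastoid cells/well in complete medium. Cytotoxicity taken as concentration-dependent ATP loss; AC50 from standard Hill equation.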
# [13] = biological target: Thyroid hormone receptor beta (Homo sapiens) (UniProt P10828); test: qHTS assay for small molecule antagonists of thyroid hormone receptor beta signaling (AID 588547; active = well fitted inhibition curve with a large enough effect in the signal ratio, with a control signal flat, not every such curve was filed as active; the % refers to the signal ratio;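 also: cells stimulated with 0.4 nM T3 agonist during compound exposure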); details: TR-UAS-bla HEK293, beta-lactamase ratio, antagonist mode, 18 h
# Procedure, shortened: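 TR-UAS-bla GripTite HEK293 cells in 2% charcoal/dextran FBS medium; compounds 0.59 nM to 92 uM with T3 at 0.4nM final, 18 h at 37 C. Beta-lactamase read by CCF4 fluorescence (460/530 nm); Hill fits gave IC50 and efficacy.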
# [14] = Cell Viability - LYMP2-011 (AID 969); details: LYMP2-011 lymphoblastoid cells viability; series mostly up to 92.2 µM;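 also: cells exposed to compound for 24 hours; nearly all actives have a fitted effect of over 60% in size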
# Procedure, shortened: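 Luminescent ATP read-out (CellTiter-Glo, 30 min RT) after 24 hr compound exposure at 37 C in human lymphoblastoid cells, 2500 cells/well. Decreasing ATP indicates cytotoxicity; AC50 from standard Hill fit.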
# [15] = Cell Viability - LYMP2-010 (AID 981); details: LYMP2-010 lymphoblastoid cell viability, qHTS; series mostly up to 92.2 µM
# Procedure, shortened: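 qHTS cytotoxicity, 1536-well: 2500 cells/well, 5 hr settle, 24 hr compound at 37 C, CellTiter-Glo 30 min RT, luminescence read. Decrease in ATP = toxicity; AC50 via standard Hill equation. Positive control tetraoctylammonium bromide.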
# [16] = biological target: Vitamin D3 receptor (Homo sapiens) (UniProt P11473); test: qHTS assay for small molecule antagonists of vitamin D receptor signaling (AID 588541; calls by dose curve;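 also: receptor activated by calcitriol during compound treatment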); details: HEK293T VDR-UAS-bla, beta-lactamase ratio, antagonist mode; series mostly up to 76.7 µM
# Procedure, shortened: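 VDR-UAS-bla HEK293T cells in 2% charcoal-stripped FBS were stimulated with 1-alpha,25-dihydroxyvitamin D3 (3 nM final) plus compound for 16 h at 37 C. The beta-lactamase CCF4 readout was normalized to 50 nM agonist and DMSO, and Hill fits gave IC50.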
# [17] = biological target: Vitamin D3 receptor (Homo sapiens) (UniProt P11473); test: qHTS assay for small molecule agonists of vitamin D receptor signaling (AID 588543; calls by dose curve); details: HEK293T VDR-UAS-bla, beta-lactamase ratio, 16 h; series mostly up to 76.8 µM
# Procedure, shortened: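 qHTS in agonist mode: compound titrations stimulate a VDR-driven β-lactamase reporter in HEK293T cells over 16 h at 37 °C. Response normalized to 50 nM 1α,25-dihydroxyvitamin D3 = 100%, DMSO = 0%; Hill fitting gives EC50 and maximal response.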
# [18] = qHTS assay for small molecule antagonists of the retinoid-related orphan receptor gamma (ROR-gamma) signaling pathway - cell viability counter screen (AID 720652; active = well fitted curve in the direction sought with a large enough effect in the repeat runs; an effect the other way counts as inactive or inconclusive;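 also: CHO reporter cells with doxycycline-induced ROR-gamma expression; compound exposure lasted 16 hr before ATP read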); details: RORgamma reporter cell line viability counter screen; series mostly up to 92.2 µM
# Procedure, shortened: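 CHO RORE-LUC/TET-ROR line, 1,000 cells/well, 37 C 5% CO2 5 hr; cpd or DMSO + doxycycline induction, 16 hr. CellTiter-Glo, 30 min RT, luminescence = ATP content.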
# [19] = MultiTox-Fluor Cytotoxicity Assay - LYMP1-003 - Live Cells (AID 962); details: LYMP1-003 lymphoblastoid cells, MultiTox-Fluor live-cell protease fluorescence; series mostly up to 92.2 µM;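 also: cells exposed to compound for 16 hours at 37 °C; cytotoxic hits lower the live-cell protease signal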
# Procedure, shortened: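 Readout: live-cell fluorescence (Ex/Em=405/510) from GF-AFC cleavage after 60 min MultiTox-Fluor reagent at room temperature. Lymphoblastoid LYMP1-003 cells, 16 hr compound treatment, 37 C. Concentration-response fitted to standard Hill equation for AC50.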
# [20] = qHTS assay for small molecule activators of the human pregnane X receptor (PXR) signaling pathway (AID 720659; call rule not given here); details: DPX-2 HepG2 CYP3A4-luciferase, 24 h; series mostly up to 92.3 µM
# Chain of Vitamin D3 receptor (Homo sapiens) (P11473 whole entry, looked up): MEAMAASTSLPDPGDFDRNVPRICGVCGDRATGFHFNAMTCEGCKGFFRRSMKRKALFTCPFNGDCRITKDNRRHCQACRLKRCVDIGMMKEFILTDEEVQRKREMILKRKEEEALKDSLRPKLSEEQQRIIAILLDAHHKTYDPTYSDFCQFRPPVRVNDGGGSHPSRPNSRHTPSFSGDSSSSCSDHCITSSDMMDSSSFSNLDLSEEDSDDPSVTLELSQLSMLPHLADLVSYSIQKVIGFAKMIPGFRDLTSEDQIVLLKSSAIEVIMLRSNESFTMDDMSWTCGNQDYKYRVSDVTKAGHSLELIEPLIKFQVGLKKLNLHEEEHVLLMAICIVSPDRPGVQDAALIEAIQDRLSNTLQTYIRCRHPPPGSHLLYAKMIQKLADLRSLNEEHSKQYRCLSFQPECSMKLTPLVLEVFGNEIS
# Chain of Thyroid hormone receptor beta (Homo sapiens) (P10828 whole entry, looked up): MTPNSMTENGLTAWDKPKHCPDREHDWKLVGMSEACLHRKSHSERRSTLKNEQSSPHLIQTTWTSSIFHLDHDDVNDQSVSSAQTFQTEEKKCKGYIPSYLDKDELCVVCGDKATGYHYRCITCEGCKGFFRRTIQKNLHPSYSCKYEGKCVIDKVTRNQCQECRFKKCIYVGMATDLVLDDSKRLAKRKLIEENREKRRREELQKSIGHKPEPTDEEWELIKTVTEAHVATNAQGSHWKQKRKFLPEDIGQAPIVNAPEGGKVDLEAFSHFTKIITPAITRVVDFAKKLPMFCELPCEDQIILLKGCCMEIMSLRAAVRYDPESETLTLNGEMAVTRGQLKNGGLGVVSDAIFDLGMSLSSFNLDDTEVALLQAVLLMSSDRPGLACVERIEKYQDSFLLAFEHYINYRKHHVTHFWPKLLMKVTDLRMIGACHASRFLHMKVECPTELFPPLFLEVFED
SMILES,Potency [1] [µM],Potency [2],Potency [3],outcome [4],Potency [5],Potency [6],Potency [7],Potency [8],Potency [9],Potency [10],Potency [11],Potency [12],activity change % (negative = inhibition) [13],Potency [14],Potency [15],outcome [16],outcome [17],Potency [18],outcome [19],outcome [20]
Cc1ccc2c(c1N)C(=O)c1ccccc1C2=O,> 92,3.98 µM (active),inactive,inactive,inactive,inactive,inactive,inactive,inactive,inactive,inactive,inactive,1.36%,–,–,–,–,–,–,–
COP(=S)(OC)SCn1nnc2ccccc2c1=O,–,inactive,inactive,inactive,–,inactive,inactive,inactive,–,–,inactive,inactive,7.85%,inactive,inactive,inactive,inactive,inactive,–,–
O=[N+]([O-])c1cc(Cl)c(Cl)c(Cl)c1,> 92,inactive,inactive,inactive,inactive,inactive,inactive,inactive,inactive,inactive,inactive,inactive,3.05%,inactive,inactive,inactive,inactive,inactive,inactive,inactive
CCCCCCCCCCCCCl,> 92,inactive,inactive,inactive,inactive,inactive,–,–,inactive,inactive,inactive,–,-6.1%,inactive,inactive,–,inactive,inactive,inactive,inactive
Cc1ccc(N)c(C)c1,–,inactive,inactive,inactive,inactive,inactive,inactive,inactive,inactive,inactive,inactive,–,2.7%,inactive,inactive,inactive,inactive,inactive,inactive,inactive
CCCC[N+](=O)[O-],> 92,inactive,inactive,inactive,inactive,inactive,inactive,inactive,inactive,–,–,–,2.77%,inactive,inactive,inactive,inactive,inactive,inactive,inactive
ClCCBr,> 92,inactive,inactive,inactive,inactive,inactive,inactive,inactive,inactive,inactive,inactive,–,0.0673%,inactive,inactive,–,–,inactive,–,inactive
Cc1cc(N=Nc2ccccc2C)ccc1N,> 92,–,inactive,inactive,inactive,–,inactive,inactive,–,inactive,inactive,inactive,-2.95% and 5.44%,inactive,inactive,inactive,inactive,–,inactive,–

# — PubChem BioAssay (NCATS)
